The list is not random: actives were taken first. Their share in the collection is about 0.97%.
RecA splice inh: Mtb RecA intein splicing inhibitors, primary screen, biochemical, fluorescence, HTS | Protein RecA (Mycobacterium tuberculosis (strain ATCC 25618 / H37Rv)), P9WHJ3 | cell-free RecA intein splicing | inhibition, % (no concentration beside the values) | 290,000 compounds, 0.75% hits | AID 2221, 2009; in the data active means inhibition above about 30%;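 further: 0% = vehicle wells and 100% = reference inhibitor control wells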
Mtb UGM inh: M. tuberculosis UGM enzyme inhibitors, primary screen, biochemical, fluorescence polarization, single point. inhibition, % at 10 µM. purified UGM, fluorescence polarization probe displacement. 320,000 compounds, 0.06% hits. AID 504406, 2011; in the data active means inhibition above about 10%, passing the limit was not always enough
TcdB inh: TcdB glycohydrolase inhibitors, primary screen, biochemical, single point, plate reader; inhibition, % at 9.99 µM; 350,000 compounds, 0.24% hits; AID 652162, 2013; Toxin B (Clostridioides difficile), P18177; TcdB glycohydrolase enzymatic assay; in the data active means inhibition above about 10%
FadD28 binding: inhibitors of FadD28 bisubstrate probe binding, primary screen, biochemical, fluorescence polarization, single point | Mycobacterium tuberculosis FadD28 fatty-acid-AMP ligase | inhibition, % at 12.5 µM | 360,000 compounds, 0.22% hits | AID 588549, 2011; in the data active means inhibition above about 8.5%, passing the limit was not always enough
BioA inh: M. tuberculosis BioA enzyme inhibitors, primary screen, biochemical, plate reader, single point, HTS; 7,8-diaminopelargonic acid synthase BioA (Mycobacterium tuberculosis); purified M. tuberculosis BioA enzyme; inhibition, % at 9.99 µM; 360,000 compounds, 0.096% hits; AID 602481, 2012; in the data active means inhibition above about 40%
Rv3671c protease: Rv3671c serine protease inhibitors, primary screen, biochemical, fluorescence polarization, M. tuberculosis H37Rv | P9WHR9 | inhibition, % at 5.96 µM | 320,000 compounds, 0.048% hits | AID 2606, 2010; in the data active means inhibition above about 38%;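 further: extracellular domain of Rv3671c used as enzyme; 0% = enzyme with DMSO and 100% = no enzyme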
The depositor's hits bear a star.

O=C(C1CCCC1)N1CC2(C1)[C@@H](c1ccccc1)[C@H](CO)N2C(=O)CC1CC1 was read as TcdB inh -1.
Screening Cc1ccc(C(=O)Nc2ccc(N3CCCCC3)cc2)cc1 returned Mtb UGM inh 2, TcdB inh 11*, FadD28 binding -2, BioA inh -2 and Rv3671c protease 8.
For COc1ccc(/C(=C\Nc2ccc(C)c(C)c2)C(C)=O)cc1OC the results were RecA splice inh 4, Mtb UGM inh 0, TcdB inh 1, FadD28 binding -1 and Rv3671c protease -2.
Screening Cc1ccc(S(=O)(=O)Nc2cccc3c2O[C@@H](CN(C)C(=O)Nc2ccc4c(c2)OCO4)[C@H](C)CN([C@@H](C)CO)C3=O)cc1 returned Mtb UGM inh 3, TcdB inh 0, FadD28 binding 11*, BioA inh 0 and Rv3671c protease 1.
CCCCNS(=O)(=O)c1ccc(OCC(=O)OC)cc1 was read as RecA splice inh 0, Mtb UGM inh 3, TcdB inh 10*, FadD28 binding 1 and Rv3671c protease -8.
`CC(=O)N(C)C[C@@H]1Oc2cc(C#Cc3cccc(F)c3)ccc2S(=O)(=O)N([C@@H](C)CO)C[C@H]1C` gave TcdB inh 0 and BioA inh 4.
`C/C(=N\Nc1cc(N2CCOCC2)ncn1)c1ccc(O)cc1` gave RecA splice inh -1, Mtb UGM inh -2, TcdB inh 28*, FadD28 binding 1, BioA inh 0 and Rv3671c protease 1.
CC(C)CCN1C(=O)c2cccc3c(N)ccc(c23)C1=O was read as RecA splice inh -405, Mtb UGM inh 18*, TcdB inh 2, FadD28 binding 0, BioA inh -208 and Rv3671c protease 6.
For COc1ccc([N+](=O)[O-])cc1NC(=O)CCN1CCN(CCO)CC1 the results were RecA splice inh 0, Mtb UGM inh -1, TcdB inh -1, FadD28 binding -3, BioA inh 45* and Rv3671c protease 9.
`C[C@H]1CN([C@@H](C)CO)C(=O)c2cccc(NC(=O)Nc3ccc4c(c3)OCO4)c2O[C@H]1CN(C)C(=O)Nc1cccc2ccccc12` gave TcdB inh 1 and BioA inh 0.
`CCc1cccc2c(C(=O)COC(=O)c3ccccc3)c[nH]c12` gave RecA splice inh -1, Mtb UGM inh 0, TcdB inh 1, FadD28 binding 18*, BioA inh -1 and Rv3671c protease -7.
`CCn1c(C)nc2cc(C(=O)N/N=C/c3ccc(OC)c(O)c3)ccc21` gave RecA splice inh -1, Mtb UGM inh 1, TcdB inh 11*, FadD28 binding -5 and Rv3671c protease -5.
Screening Cc1nc([N+](=O)[O-])c(Sc2nc3ccccc3[nH]2)n1Cc1ccccc1 returned RecA splice inh 38*, Mtb UGM inh 4, TcdB inh 0, FadD28 binding -1, BioA inh 7 and Rv3671c protease 13.
`CC1=NNC(=O)C1Cc1ccc(F)cc1` (stereo unspecified) gave RecA splice inh 97*, Mtb UGM inh -1, TcdB inh 2, FadD28 binding -1, BioA inh 1 and Rv3671c protease 3.
For CCOc1ccc2noc3c2c1C(=O)c1ccccc1-3 the results were RecA splice inh 10, Mtb UGM inh 21*, FadD28 binding 1, BioA inh -11 and Rv3671c protease -8.
COc1cc(/C=N/NC(=O)CCN2CCCCC2)ccc1O was read as RecA splice inh -8, Mtb UGM inh -2, TcdB inh 10*, FadD28 binding -1 and Rv3671c protease -3.
For COc1ccc(C(CC(=O)O)c2cc(OC)c(OC)c(OC)c2)cc1OC (stereo unspecified) the results were TcdB inh 1 and FadD28 binding 0.

Bioassay records (PubChem BioAssay)
